From PMC10726135, “HNF4α isoforms regulate the circadian balance between carbohydrate and lipid metabolism in the liver”
The full ranking holds about 18,000 sequences; the median of “log2 normalized intensity” is about 0.36, and the highest 2% start at about 7.3. For the sample, the highest values were picked, then their nearest neighbours and some sequences at random.

The sequences below were run against T1, HNF4alpha8 (COS-7 nuclear extract) (Homo sapiens, UniProt P41235-5 1-452) (assay: protein-binding microarray; COS-7 nuclear extract on double-stranded Agilent 4x180k PBM; binding buffer, salt, pH and temperature not given in the material; high values mean tight binding). Settings: chain copies: 2; label: 3' end of strand 1 on the slide; dsDNA, one strand shown.
T1 sequence: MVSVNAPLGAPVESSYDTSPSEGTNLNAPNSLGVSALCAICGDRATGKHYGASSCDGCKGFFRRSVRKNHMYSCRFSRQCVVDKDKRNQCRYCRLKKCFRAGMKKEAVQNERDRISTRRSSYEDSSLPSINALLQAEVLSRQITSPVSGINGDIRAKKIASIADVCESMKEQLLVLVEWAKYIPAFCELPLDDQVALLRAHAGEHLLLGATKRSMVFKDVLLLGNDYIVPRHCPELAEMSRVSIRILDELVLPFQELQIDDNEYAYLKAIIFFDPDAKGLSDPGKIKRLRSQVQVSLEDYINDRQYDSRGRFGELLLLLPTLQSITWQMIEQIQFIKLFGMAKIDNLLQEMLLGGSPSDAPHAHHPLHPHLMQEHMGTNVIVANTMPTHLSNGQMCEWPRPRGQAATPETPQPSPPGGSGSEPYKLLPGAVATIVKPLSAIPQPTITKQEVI
Method in brief: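 A custom Agilent SurePrint G3 4x180k array, spotted in quadruplicate with ~44,000 test sequences as ~60-nt oligonucleotides made double-stranded, was incubated with nuclear extracts. The extracts came from COS-7 cells transiently transfected by CaPO4 with a human HNF4α isoform expression vector. Bound HNF4α was imaged on an Agilent G2565CA scanner at 2-µm resolution, and the binding signal was taken as Agilent software's background-corrected, normalized gProcessedSignal.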

Row | Sequence | binding signal
1 | GAGCAAAGGGCATGGAGGATTTAGATAACAGCCTAGGGAGATTAGAGTATCGGTCGA | 0.728 log2 normalized intensity
2 | TACAGGGAGCTATTCTTTAACCAGAGTCTAGCCTAGGGAGATTAGAGTATCGGTCGA | -0.822 log2 normalized intensity
3 | TGAAGCGACCCCTCGAGGCAACCTTTGACCGCCTAGGGAGATTAGAGTATCGGTCGA | 9.25 log2 normalized intensity
4 | GTTCAAACTTTATTTGATGATGAAGCAACAGCCTAGGGAGATTAGAGTATCGGTCGA | 0.662 log2 normalized intensity
5 | TCCATCATTTTTCTCTCTTGGACTCTTGGAGCCTAGGGAGATTAGAGTATCGGTCGA | 4.92 log2 normalized intensity
6 | CTTGACCTTTGATCCAGGCTCAGTGGGCGTGCCTAGGGAGATTAGAGTATCGGTCGA | 5.72 log2 normalized intensity
7 | GATTGGACTTTGGCCTGTGAATCCACATTCGCCTAGGGAGATTAGAGTATCGGTCGA | 6.47 log2 normalized intensity
8 | TCTTCAGGCTGGGGCCCCATCGACCTTTGCGCCTAGGGAGATTAGAGTATCGGTCGA | 7.4 log2 normalized intensity
9 | AGCTTGCTCTCACCAGCTTCTTCTCTTTGAGCCTAGGGAGATTAGAGTATCGGTCGA | -0.143 log2 normalized intensity
10 | CACTTGTAGGCCTGTGTGCATGGAGTGCACGCCTAGGGAGATTAGAGTATCGGTCGA | 0.798 log2 normalized intensity
11 | TAAGCTACTGAAAATGACCTTTGTTCCCTGGCCTAGGGAGATTAGAGTATCGGTCGA | 9.03 log2 normalized intensity
12 | GGCAGGGCCAGATAAAGCAGGTTGTACCTTGCCTAGGGAGATTAGAGTATCGGTCGA | 3.15 log2 normalized intensity
13 | GGCAGGCTTCGAAAAATGGGTCTGGGATGTGCCTAGGGAGATTAGAGTATCGGTCGA | 0.36 log2 normalized intensity
14 | GAGGACTTTGGCCTTTTGTGAGATATGGACGCCTAGGGAGATTAGAGTATCGGTCGA | 4.16 log2 normalized intensity
15 | GTGACGGAGGTGACCTTTGGTTGTCCTTACGCCTAGGGAGATTAGAGTATCGGTCGA | 4.94 log2 normalized intensity
16 | GGAGAGAGTTTGGCCCCAGTTCCCATGGACGCCTAGGGAGATTAGAGTATCGGTCGA | 1.45 log2 normalized intensity
17 | CACTGTCTCAGGGTCCACATTCCAGGAATAGCCTAGGGAGATTAGAGTATCGGTCGA | 2.44 log2 normalized intensity
18 | ATGCTTCAAATATTTGGATAATGTGCCCTTGCCTAGGGAGATTAGAGTATCGGTCGA | 3.92 log2 normalized intensity
19 | ATGCTAAAGTCTACATTCTAGATGACCCCTGCCTAGGGAGATTAGAGTATCGGTCGA | 6.17 log2 normalized intensity
20 | CACTTCTGAAAAAAATATTGAACAAAGATTGCCTAGGGAGATTAGAGTATCGGTCGA | 0.276 log2 normalized intensity
21 | GAAGATCGCAGACTTTGGACTCTGCAAGGAGCCTAGGGAGATTAGAGTATCGGTCGA | 6.68 log2 normalized intensity

Row | Sequence | binding signal
22 | GGCTAAACCTAGCCCCCTTTCCCTTATCTTGCCTAGGGAGATTAGAGTATCGGTCGA | 2.81 log2 normalized intensity
23 | AGGAGGCACTGATAAGCGTATTTCAACCTTGCCTAGGGAGATTAGAGTATCGGTCGA | 0.651 log2 normalized intensity
24 | ACATTAATCAGTCGCGTATCTGACTTTATCGCCTAGGGAGATTAGAGTATCGGTCGA | 0.606 log2 normalized intensity
25 | CAGGACTGCGTAACTTACAGTGCACTTTGAGCCTAGGGAGATTAGAGTATCGGTCGA | 5.6 log2 normalized intensity
26 | CTGGACTTTGGCTGCAAAATTTGAACAAAAGCCTAGGGAGATTAGAGTATCGGTCGA | 2.14 log2 normalized intensity
27 | ATGTGACCTTTTGGACCACAGAGTGACCTGGCCTAGGGAGATTAGAGTATCGGTCGA | 5.66 log2 normalized intensity
28 | AATACTCTGAGTAAACACAGACTTTGGAATGCCTAGGGAGATTAGAGTATCGGTCGA | 4.55 log2 normalized intensity
29 | CCTGGTCAAAGTCAACTCCTCCAAGCCACCGCCTAGGGAGATTAGAGTATCGGTCGA | 0.614 log2 normalized intensity
30 | TGAATATGTACATGGACTTTGAACCAAGATGCCTAGGGAGATTAGAGTATCGGTCGA | 8.87 log2 normalized intensity
31 | CCTTGATGTGTATTTGTAGCTTCAAACCAGGCCTAGGGAGATTAGAGTATCGGTCGA | 1.52 log2 normalized intensity
32 | GCCAAGGGCAGTGTTTGCCCAGCTTGAATCGCCTAGGGAGATTAGAGTATCGGTCGA | -0.771 log2 normalized intensity
33 | GAGGGTGGGTTCAAAGGTCAGAAAAAGCTGGCCTAGGGAGATTAGAGTATCGGTCGA | 7.27 log2 normalized intensity
34 | GTGCTATCTCAGCTCACTGTAACCTTTGCCGCCTAGGGAGATTAGAGTATCGGTCGA | 4.68 log2 normalized intensity
35 | TGGCTAAGACAGGGGCTATTTCTGACCTTTGCCTAGGGAGATTAGAGTATCGGTCGA | 7.32 log2 normalized intensity
36 | TCTTATTTACCGAAATGTGGGTGAGGCTGTGCCTAGGGAGATTAGAGTATCGGTCGA | 1.67 log2 normalized intensity
37 | ATGGACTTTGAAGGAGATTCCTGTGTCAGCGCCTAGGGAGATTAGAGTATCGGTCGA | 1.23 log2 normalized intensity
38 | CCGCAGTGGGAGAGCAAGGGTCAAGGGTCAGCCTAGGGAGATTAGAGTATCGGTCGA | 7.52 log2 normalized intensity
39 | GCCACCCTCTGGCCACCAGTTATTCATGTCGCCTAGGGAGATTAGAGTATCGGTCGA | 0.887 log2 normalized intensity
40 | GAACAGTCCTACAAATGATCAAAGGTTGGTGCCTAGGGAGATTAGAGTATCGGTCGA | 3.74 log2 normalized intensity
41 | GCTAGGTGGCGGGCTGGCTCAGGACAGGTGGCCTAGGGAGATTAGAGTATCGGTCGA | -0.886 log2 normalized intensity
42 | ATCTCCAGATAAGACTTTGGACTTTGGACCGCCTAGGGAGATTAGAGTATCGGTCGA | 11.8 log2 normalized intensity

Row | Sequence | binding signal
43 | TGTCTCCAGAAATCAACCTTTGATCGTTTGGCCTAGGGAGATTAGAGTATCGGTCGA | 6.77 log2 normalized intensity
44 | GGTGGACTTTGGCCGTGAAGCCGTCCTGTCGCCTAGGGAGATTAGAGTATCGGTCGA | 5.87 log2 normalized intensity
45 | GGGTTTGTTTTTTGCCCTTTGTACCCACACGCCTAGGGAGATTAGAGTATCGGTCGA | 8.41 log2 normalized intensity
46 | TTACATGCCTTATCTGGTTCAAAGGTCATTGCCTAGGGAGATTAGAGTATCGGTCGA | 8.2 log2 normalized intensity
47 | AACTATGCAGTGTCCATGGTGACCATGTGAGCCTAGGGAGATTAGAGTATCGGTCGA | 1.71 log2 normalized intensity
48 | GGGCCATGACCTTTACCCCCATTTGGTAATGCCTAGGGAGATTAGAGTATCGGTCGA | 7.13 log2 normalized intensity
49 | ATCTCTAAGCTACTGAAAATGACCTTTGTTGCCTAGGGAGATTAGAGTATCGGTCGA | 6.73 log2 normalized intensity
50 | TATCTTTGGAGAATGCCTTTTGTGTAGGAGGCCTAGGGAGATTAGAGTATCGGTCGA | 1.69 log2 normalized intensity
51 | CTTTCTTTGTCTGTGTAGACTCATCTGGTGGCCTAGGGAGATTAGAGTATCGGTCGA | 1.89 log2 normalized intensity
52 | GGACTTTGGCCTTACTTGGCCTGTTTGCTGGCCTAGGGAGATTAGAGTATCGGTCGA | 5.89 log2 normalized intensity
53 | AACACCAGCAACCGCCTACCTTTGGACTTCGCCTAGGGAGATTAGAGTATCGGTCGA | 6.25 log2 normalized intensity
54 | AAAGTTCTGCTGAGTATCCAAAGGTCAGTGGCCTAGGGAGATTAGAGTATCGGTCGA | 6.24 log2 normalized intensity
55 | CAGCATGTCTTCTGACCTTTGGCAATATCTGCCTAGGGAGATTAGAGTATCGGTCGA | 5.1 log2 normalized intensity
56 | TATGTGCTGACTGACTCCTGTTACTTCCACGCCTAGGGAGATTAGAGTATCGGTCGA | 0.0957 log2 normalized intensity
57 | TAACTTACAGTGCACTTTGACCGCTCATTTGCCTAGGGAGATTAGAGTATCGGTCGA | 6.77 log2 normalized intensity
58 | TGACCTTGCAGTGGCAAGGCAAAAGAGACAGCCTAGGGAGATTAGAGTATCGGTCGA | 0.892 log2 normalized intensity
59 | AGAATCATCTTTGAGCTGGATGACCTTTGTGCCTAGGGAGATTAGAGTATCGGTCGA | 8.24 log2 normalized intensity
60 | AACGGCCCAGGGTTAGAGGATGACCTTCCCGCCTAGGGAGATTAGAGTATCGGTCGA | 3.71 log2 normalized intensity
61 | ACACTTGCCCTTTGCCCTCACTGGTAGAAGGCCTAGGGAGATTAGAGTATCGGTCGA | 5.8 log2 normalized intensity
62 | CTCAAAGTCTAACCCAACTAAGAACACAGTGCCTAGGGAGATTAGAGTATCGGTCGA | 1.24 log2 normalized intensity
63 | CCCCCAAGGCATGGGACCTTTGCCCTTCTTGCCTAGGGAGATTAGAGTATCGGTCGA | 6.71 log2 normalized intensity
